From PubChem BioAssay (EPA / NIEHS) come the findings set out here.

Records with an inconclusive call do not appear. The source made the active and inactive calls. Rule for the calls, unless noted: active = hit-call score of the fitted dose curve at least 0.9, where 1 is the maximum; inactive = score below 0.9.

In general, AC50 refers to the midpoint of the concentration-response curve, whichever way the signal moves.

Read-out in assay [1]: solute carrier (SLCO1B1), SLCO1B1 (gene 10599)
Put plainly: LTEA_HepaRG_SLCO1B1: Life Technologies and Expression Analysis (LTEA) Assay for solute carrier (SLCO1B1) using HepaRG (AID 2283530). Particulars: mRNA level, 48 h; actives raise or lower the signal. The method, boiled down: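 HepaRG, serum-free induction medium, 48 h dosing, 8-pt half-log from 100 uM, 0.5% DMSO vehicle, duplicates. Readout: SLCO1B1 mRNA, qRT-PCR, ACTB/GAPDH/POLR2A normalization; up or down fit vs DMSO.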

Read-out in assay [2]: sulfotransferase 2A1 (SULT2A1), SULT2A1 (gene 6822)
Put plainly: LTEA_HepaRG_SULT2A1: Life Technologies and Expression Analysis (LTEA) Assay for sulfotransferase 2A1 (SULT2A1) using HepaRG (AID 2283531). The settings on record: mRNA level, 48 h; actives raise or lower the signal. A digest of the protocol: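 Transcript levels of SULT2A1, quantified by qRT-PCR and normalized to three housekeeping genes, serve as the readout. Human HepaRG cultures receive test chemicals for 48 h at up to 100 uM in half-log steps, with 0.5% DMSO vehicle.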

Read-out in assay [3]: Transforming Growth Factor (TGFA), TGFA (gene 7039)
The experiment in a line: LTEA_HepaRG_TGFA: Life Technologies and Expression Analysis (LTEA) Assay for Transforming Growth Factor (TGFA) using HepaRG (AID 2283532). Particulars: mRNA level, 48 h; actives raise or lower the signal. The method, boiled down:
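Differentiated HepaRG cells exposed 48 hours in serum-free induction medium, 0.5% DMSO vehicle, 8-point half-log series from 100 uM, in duplicate. TGFA mRNA by TaqMan qRT-PCR, normalised to ACTB, GAPDH, POLR2A; bidirectional fit versus DMSO.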

Read-out in assay [4]: Transforming Growth Factor (TGFB1), TGFB1 (gene 7040)
Put plainly: LTEA_HepaRG_TGFB1: Life Technologies and Expression Analysis (LTEA) Assay for Transforming Growth Factor (TGFB1) Transporter using HepaRG (AID 2283533). Particulars: mRNA level, 48 h; actives raise or lower the signal. A digest of the protocol: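 HepaRG, 48 h post-plating, switched to serum-free induction medium; chemicals 100 uM top, half-log, 8 pts, 0.5% DMSO, dup; 48 h exposure; RNA → Fluidigm TaqMan qRT-PCR; norm ACTB/GAPDH/POLR2A; bidirectional fit vs DMSO.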

Read-out in assay [5]: TIMP1, TIMP1 (gene 7076)
Put plainly: LTEA_HepaRG_TIMP1: Life Technologies and Expression Analysis (LTEA) Assay for TIMP1 using HepaRG (AID 2283534).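 Note: TaqMan qRT-PCR signal normalized to ACTB GAPDH and POLR2A housekeeping genes.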 Particulars: mRNA level, 48 h; actives raise or lower the signal. The method, boiled down: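 Readout is TIMP1 mRNA level measured by qRT-PCR and normalized to three housekeeping genes. Human HepaRG cells were treated for 48 h in duplicate at eight concentrations up to 100 uM (0.5% DMSO); gain or loss fitted against DMSO.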

Read-out in assay [6]: Tumor necrosis factor receptor 1 (TNFRSF1A), TNFRSF1A (gene 7132)
Put plainly: LTEA_HepaRG_TNFRSF1A: Life Technologies and Expression Analysis (LTEA) Assay for Tumor necrosis factor receptor 1 (TNFRSF1A) using HepaRG (AID 2283535). The settings on record: mRNA level, 48 h; actives raise or lower the signal. A digest of the protocol: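 Read-out is TNFRSF1A transcript level by TaqMan qRT-PCR, normalized to three housekeeping genes, scored as gain or loss of signal versus 0.5% DMSO. Human HepaRG cells received test chemicals for 48 h at up to 100 uM (half-log series).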

Read-out in assay [7]: Cellular tumor antigen p53 (Homo sapiens) (UniProt P04637)
Put plainly: LTEA_HepaRG_TP53: Life Technologies and Expression Analysis (LTEA) Assay for Tumor Protein P53 (TP53) using HepaRG (AID 2283537). Particulars: mRNA level, 48 h; actives raise or lower the signal. A digest of the protocol: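 Gain or loss of TP53 mRNA signal is scored relative to 0.5% DMSO after 48 h chemical treatment of HepaRG liver cells, tested in duplicate at eight half-log concentrations up to 100 uM.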

Read-out in assay [8]: UDP glucuronosyltransferase (UGT1A1), UGT1A1 (gene 54658)
Put plainly: LTEA_HepaRG_UGT1A1: Life Technologies and Expression Analysis (LTEA) Assay for UDP glucuronosyltransferase (UGT1A1) using HepaRG (AID 2283538). The settings on record: mRNA level, 48 h; actives raise or lower the signal. A digest of the protocol:
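Differentiated human HepaRG cells in serum-free induction medium were exposed in duplicate for 48 h to eight half-log concentrations up to 100 uM in 0.5% DMSO. UGT1A1 mRNA was quantified by TaqMan qRT-PCR, normalized to ACTB, GAPDH and POLR2A, and fitted bidirectionally against DMSO.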

Read-out in assay [9]: UDP glucuronosyltransferase (UGT1A6), UGT1A6 (gene 54578)
The experiment in a line: LTEA_HepaRG_UGT1A6: Life Technologies and Expression Analysis (LTEA) Assay for UDP glucuronosyltransferase (UGT1A6) using HepaRG (AID 2283539). Particulars: mRNA level, 48 h; actives raise or lower the signal. The method, boiled down:
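HepaRG, 48 h post-plating switch to serum-free induction medium; chemical 48 h, 100 uM top, half-log x8, duplicate, 0.5% DMSO. Phenobarbital 1mM induction control. UGT1A6 mRNA by TaqMan qRT-PCR; gain/loss fit vs DMSO.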

Read-out in assay [10]: X-box binding protein 1 (XBP1), XBP1 (gene 7494)
Put plainly: LTEA_HepaRG_XBP1: Life Technologies and Expression Analysis (LTEA) Assay for X-box binding protein 1 (XBP1) using HepaRG (AID 2283540). The settings on record: mRNA level, 48 h; actives raise or lower the signal. A digest of the protocol:
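Transcript levels of XBP1, measured by qRT-PCR and normalised to three housekeeping genes, were fitted bidirectionally relative to 0.5% DMSO controls. Human HepaRG cells received eight-point half-log dilutions from 100 uM for 48 h.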

Assay [11] can be described thus: LTEA_HepaRG_LDH_cytotoxicity: Cytotoxicity Assessment in the Life Technologies and Expression Analysis (LTEA) Assay (AID 2283563; active = hit-call score of the fitted dose curve at least 0.9, where 1 is the maximum). The method, boiled down:
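Cells were thawed and plated for 48 h. Medium was then replaced with serum-free induction medium. Chemicals (8 half-log points, maximum 100 uM, 0.5% DMSO) were added in duplicate for 48 h, after which spent medium was assayed for LDH.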

Assay [12] is described as follows: TOX21_p53_BLA_p3_viability: Viability Assessment in the Tox21 HCT-116 p53 Agonism Beta-lactamase Assay, Phase 3 (AID 2283593; active = hit-call score of the fitted dose curve at least 0.9, where 1 is the maximum;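 note: cells exposed to compound for 16 h before reading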). A digest of the protocol:
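HCT116 cells, 4000/well, dosed 5 h after plating by pin transfer (217-fold dilution from DMSO stock) and incubated 16 h at 37C, 5% CO2. Viability read as ATP luminescence with CellTiter-Glo after 30 min at room temperature.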

Assay [13] has as its target Cellular tumor antigen p53 (Homo sapiens) (UniProt P04637). The experiment in a line: TOX21_p53_BLA_p3_ratio: Tox21 HCT-116 p53 Agonism Beta-lactamase Assay, Ratio, Phase 3 (AID 2283596; active = hit-call score of the fitted dose curve at least 0.9, where 1 is the maximum). A digest of the protocol: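 HCT116 p53-bla cells (4000/well) given compound in DMSO (217-fold dilution) after 5 h, incubated 16 h at 37C. CCF4-AM substrate 2 h at room temperature; 460/530 nm emission ratio, gain fitted against DMSO.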

Assay [14] can be described thus: TOX21_p53_BLA_p4_viability: Viability Assessment in the Tox21 HCT-116 p53 Agonism Beta-lactamase Assay, Phase 4 (AID 2283597; active = hit-call score of the fitted dose curve at least 0.9, where 1 is the maximum;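 note: hits lower the luminescence signal meaning cytotoxicity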). A digest of the protocol:
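Cells plated, 5 h pre-incubation; DMSO compounds pinned (217-fold dilution); 16 h, 37C/5% CO2; CCF4-AM 2 h RT; CellTiter-Glo 30 min RT; luminescence read.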

A short description of assay [15]: TOX21_p53_BLA_p5_viability: Viability Assessment in the Tox21 HCT-116 p53 Agonism Beta-lactamase Assay, Phase 5 (AID 2283600; active = hit-call score of the fitted dose curve at least 0.9, where 1 is the maximum). A digest of the protocol: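 4000 cells/well; 5 h pre-incubation; DMSO compounds pin-transferred, 217-fold dilution; 16 h, 37C/5% CO2; CCF4-AM 2 h RT; CellTiter-Glo 30 min RT; luminescence.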
Assay [16] is described as follows: ATG_XTT_Cytotoxicity: Cytotoxicity Assessment in the Attagene TRANS-FACTORIAL HepG2 Assay (AID 2283584; active = hit-call score of the fitted dose curve at least 0.9, where 1 is the maximum). The method, boiled down:
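Cells: human HepG2, transiently transfected with MRTU reporter constructs. Exposure 24 h. Readout: XTT, cell number. Baseline/neg ctrl DMSO; loss-of-signal scored.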

Assay [17] addresses Cellular tumor antigen p53 (Homo sapiens) (UniProt P04637). Put plainly: TOX21_p53_BLA_p5_ratio: Tox21 HCT-116 p53 Agonism Beta-lactamase Assay, Ratio, Phase 5 (AID 2283599; active = hit-call score of the fitted dose curve at least 0.9, where 1 is the maximum). A digest of the protocol:
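HCT-116 p53-bla cells (4000/well) plated 5 h, dosed with compound (217-fold DMSO dilution) for 16 h at 37 C; CCF4-AM substrate 2 h at room temperature. Activity is the 460/530 nm emission ratio (405 nm excitation), fitted in gain-of-signal direction versus DMSO.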

Read-out in assay [18]: Thyroid Hormone Responsive (THRSP), THRSP (gene 7069)
The experiment in a line: LTEA_HepaRG_THRSP: Life Technologies and Expression Analysis (LTEA) Assay for Thyroid Hormone Responsive (THRSP) using HepaRG (AID 2283536). The settings on record: mRNA level, 48 h; actives raise or lower the signal. A digest of the protocol: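 Differentiated HepaRG cells treated 48 h in serum-free induction medium with 8 half-log concentrations up to 100 uM (0.5% DMSO), duplicates. THRSP mRNA by TaqMan qRT-PCR normalised to ACTB, GAPDH, POLR2A; bidirectional fit versus DMSO.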

Sequence of Cellular tumor antigen p53 (Homo sapiens) (P04637 whole entry, looked up): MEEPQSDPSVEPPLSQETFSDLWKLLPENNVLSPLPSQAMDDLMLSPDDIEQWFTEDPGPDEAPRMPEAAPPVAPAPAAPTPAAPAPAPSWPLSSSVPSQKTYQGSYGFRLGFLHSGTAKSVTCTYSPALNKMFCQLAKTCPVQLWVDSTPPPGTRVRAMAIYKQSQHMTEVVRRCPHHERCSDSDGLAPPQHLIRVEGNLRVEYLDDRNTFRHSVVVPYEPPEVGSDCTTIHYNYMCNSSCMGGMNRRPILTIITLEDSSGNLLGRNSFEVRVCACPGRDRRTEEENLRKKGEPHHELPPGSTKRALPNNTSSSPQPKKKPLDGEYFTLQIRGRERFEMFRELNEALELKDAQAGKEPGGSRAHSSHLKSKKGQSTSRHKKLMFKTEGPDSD

As for `CC(C)(O)c1ccc(CNC(=O)c2cccnc2Oc2ccc(F)cc2)cc1`, the compound was called inactive in assay [1], in [2], in assay [3], in [4], in [5] and in assay [6]. The compound was classed as inactive in assay [7], in [9], in assay [10], in assay [11], in assay [12] and in [13]. The compound was classed as inactive in assay [14] and in assay [15]. In [8], the AC50 is 4.71 µM (active).

On to `CC(C)(C)c1ccccc1`, for which the compound was classed as inactive in assay [1], in assay [2], in assay [3], in assay [4], in [5] and in assay [6]. For the same compound, the outcome in [7], in [8], in assay [9], in assay [10], in [11] and in assay [16] was inactive. The call in [12], in assay [13], in [14], in assay [17] and in [15] was inactive.

Take `O=Cc1ccccc1C=O`: the result in assay [1], in assay [2], in [3], in assay [4], in [5] and in assay [6] was inactive. In addition, the compound was called inactive in [18], in assay [8], in [9], in [10], in assay [11] and in [16].

`CC(=O)O`: the result in assay [1], in assay [2], in assay [3], in assay [4], in assay [5] and in assay [6] was inactive. For the same compound, the result in assay [18], in [8], in [9], in assay [10] and in assay [16] was inactive.

Turning to `CC(=O)CC(c1ccccc1)c1c(O)c2ccccc2oc1=O` (configuration not stated), the compound was called inactive in assay [1], in assay [2], in assay [3], in [4], in assay [5] and in [6]. For the same compound, the compound was called inactive in assay [8], in assay [9], in assay [10], in assay [11] and in [16]. Besides, in assay [18], the AC50 is 34.5 µM (active).
